This is part of a sample that, as a whole, favours compounds with a hit. Of some 83,000 tested, about 20% had one in any assay.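 The endpoint reported here, percent growth, reads 100 for growth as untreated, 0 for no net growth and -100 for all cells dead.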 Unmarked numbers belong to inactive results. The source made the active and inactive calls. Rule for the calls: active = growth percent below 10; inactive = the rest.

Among the test systems are SK-MEL-2 melanoma; EKVX NSCLC; SN12C renal; UO-31 renal; TK-10 renal; ACHN renal; CAKI-1 renal; A498 renal; CCRF-CEM leukemia; MOLT-4 leukemia; SR leukemia; RPMI-8226 leukemia; OVCAR-8 ovarian; OVCAR-5 ovarian; OVCAR-4 ovarian; SK-OV-3 ovarian; IGROV1 ovarian; OVCAR-3 ovarian; HS 578T breast; NCI/ADR-RES ovarian.
Common to all, as to assay: NCI-60 one-dose screen, 48 h (100 = growth as untreated, 0 = no growth, -100 = all killed)
Details in all cases: 10 µM unless noted

For `CS(=O)(=O)Nc1cc(-c2ccc3ncnc(Nc4cccc(Cl)c4)c3c2)cnc1Cl`, the growth in the test on SK-MEL-2 melanoma is -40.6% (active); with EKVX NSCLC, -23.9% (active); in the test with SN12C renal, 16.2%; in the test on UO-31 renal it was -2.12% (active); in the test with TK-10 renal it was -20.4% (active); with ACHN renal, 11.8%. Further, the growth with CAKI-1 renal was 2.5% (active); in the test with A498 renal, -58.1% (active); in the test with CCRF-CEM leukemia it was 14.7%; in the test on MOLT-4 leukemia, -16% (active); in the test on SR leukemia, 0.413% (active); with RPMI-8226 leukemia, -44.8% (active). The growth with OVCAR-8 ovarian is 16.4%; in the test on OVCAR-5 ovarian it was 7.66% (active); with OVCAR-4 ovarian, 13.7%; in the test with SK-OV-3 ovarian, -28.4% (active); in the test with IGROV1 ovarian, -25.7% (active); with OVCAR-3 ovarian it was -10.7% (active). The values for the growth with HS 578T breast and in the test on NCI/ADR-RES ovarian were -13.6% (active) and 19.2%, respectively.
As to `COc1ccc(/C=C/C(=O)c2ccc(-n3cc(CN4CCN(c5cc6c(cc5F)c(=O)c(C(=O)O)cn6C5CC5)CC4)nn3)cc2)cc1`, the growth with SK-MEL-2 melanoma is 97%; with EKVX NSCLC, 96.6%; with SN12C renal, 32.6%; in the test on UO-31 renal, 54.9%; with TK-10 renal it was 104%; in the test on ACHN renal it was 85%. The growth is 67.8% with CAKI-1 renal; 68.2% with A498 renal; 44% with CCRF-CEM leukemia; 64.2% in the test with MOLT-4 leukemia; -2.25% (active) in the test with SR leukemia; -24.4% (active) in the test with RPMI-8226 leukemia. In addition, the growth in the test on OVCAR-8 ovarian is 67.4%; with OVCAR-5 ovarian, 92.1%; in the test on OVCAR-4 ovarian, 88%; with SK-OV-3 ovarian, 76.9%; with IGROV1 ovarian, 26.6%; with OVCAR-3 ovarian, 39.3%. Moreover, the growth with HS 578T breast is 52.8%; in the test with NCI/ADR-RES ovarian, 90.7%.
Consider `NCCNc1ccc([N+](=O)[O-])cc1`, for which the growth was 97.2% in the test on SK-MEL-2 melanoma; 137% in the test with EKVX NSCLC; 103% in the test with SN12C renal; 87.1% in the test with UO-31 renal; 96.2% in the test on TK-10 renal; 108% in the test with ACHN renal. Moreover, the growth in the test with CAKI-1 renal is 113%; with A498 renal, 106%; in the test on CCRF-CEM leukemia, 94.5%; in the test with MOLT-4 leukemia, 96.2%; in the test on SR leukemia, 100%; with RPMI-8226 leukemia, 93%. Moreover, the growth with OVCAR-8 ovarian is 113%; in the test on OVCAR-5 ovarian it was 115%; in the test on OVCAR-4 ovarian, 112%; in the test on SK-OV-3 ovarian, 109%; in the test on IGROV1 ovarian, 111%; in the test with OVCAR-3 ovarian, 134%. For the same molecule, the figures for the growth in the test on HS 578T breast and with NCI/ADR-RES ovarian were 106% and 116%, respectively.
Consider `COc1ccc(S(=O)(=O)NC2c3ccccc3CC2O)cc1OC` (stereo not given), for which the growth was 104% in the test on SK-MEL-2 melanoma; 103% with EKVX NSCLC; 96.1% in the test with SN12C renal; 78.8% in the test on UO-31 renal; 112% in the test on TK-10 renal; 105% with ACHN renal. Moreover, the growth in the test with CAKI-1 renal is 102%; in the test on A498 renal, 92.7%; in the test with CCRF-CEM leukemia, 101%; with MOLT-4 leukemia it was 103%; in the test on SR leukemia, 100%; in the test on RPMI-8226 leukemia, 104%. The growth in the test on OVCAR-8 ovarian was 107%; in the test on OVCAR-5 ovarian it was 104%; with OVCAR-4 ovarian it was 117%; in the test with SK-OV-3 ovarian, 115%; with IGROV1 ovarian, 106%; with OVCAR-3 ovarian it was 112%. Also, the growth is 98.8% with HS 578T breast and 105% with NCI/ADR-RES ovarian.
For `CCOC(=O)C1=C(C)N(C)C(=O)N(C)C1c1ccccc1` (stereo not given), the growth in the test on SK-MEL-2 melanoma was 106%; in the test on EKVX NSCLC, 97.2%; in the test with SN12C renal, 91.6%; with UO-31 renal it was 78.7%; in the test on TK-10 renal, 106%; in the test on ACHN renal, 95.9%. The growth in the test on CAKI-1 renal was 90.6%; in the test on A498 renal it was 86.8%; in the test with CCRF-CEM leukemia, 86.6%; with MOLT-4 leukemia, 104%; in the test with SR leukemia, 125%; with RPMI-8226 leukemia, 99.4%. The growth in the test with OVCAR-8 ovarian was 104%; in the test on OVCAR-5 ovarian, 84.1%; in the test with OVCAR-4 ovarian, 103%; with SK-OV-3 ovarian, 93.9%; in the test on IGROV1 ovarian it was 110%; with OVCAR-3 ovarian it was 99.1%. For the same molecule, the growth was 108% in the test with HS 578T breast and 100% in the test with NCI/ADR-RES ovarian.
As to `Cc1ccc(Nc2oc(-c3ccccc3)nc2[P+](c2ccccc2)(c2ccccc2)c2ccccc2)cc1`, the growth in the test on SK-MEL-2 melanoma is -69.1% (active); with EKVX NSCLC, -31.3% (active); with SN12C renal, 7.56% (active); in the test with UO-31 renal, -72.8% (active); in the test on TK-10 renal, -32.2% (active); with ACHN renal, 2.5% (active). The growth in the test on CAKI-1 renal was -29.8% (active); with A498 renal, -52.2% (active); in the test with CCRF-CEM leukemia it was 6.27% (active); with MOLT-4 leukemia, -2.23% (active); in the test with SR leukemia, 8.76% (active); with RPMI-8226 leukemia, -38.3% (active). Also, the growth is -27.3% (active) with OVCAR-8 ovarian; 11.3% with OVCAR-5 ovarian; 6.45% (active) in the test on OVCAR-4 ovarian; -33.7% (active) in the test on SK-OV-3 ovarian; -11.9% (active) in the test on IGROV1 ovarian; -30.7% (active) with OVCAR-3 ovarian. Besides, the figures for the growth with HS 578T breast and in the test with NCI/ADR-RES ovarian were -38.9% (active) and -52.3% (active), respectively.
On to `COc1cc2c(c(OC)c1OC)CCC(c1cccc(C(=O)Nc3ccccc3Br)c1)O2` (stereo not given), for which the growth with SK-MEL-2 melanoma is 87.8%; in the test with EKVX NSCLC, 90.1%; in the test on SN12C renal it was 85.4%; with UO-31 renal, 67.3%; in the test on TK-10 renal it was 87.5%; with ACHN renal, 86.2%. In addition, the growth is 95.4% in the test on CAKI-1 renal; 56.6% with A498 renal; 86.1% in the test with CCRF-CEM leukemia; 50.4% in the test on MOLT-4 leukemia; 75.6% in the test with SR leukemia; 83% with RPMI-8226 leukemia. The growth was 80.1% with OVCAR-8 ovarian; 90.6% in the test on OVCAR-5 ovarian; 85.3% in the test on OVCAR-4 ovarian; 81% with SK-OV-3 ovarian; 89.2% with IGROV1 ovarian; 100% in the test on OVCAR-3 ovarian. The growth in the test with HS 578T breast is 86.2%; in the test with NCI/ADR-RES ovarian, 99.2%.
Regarding `COc1cc(OCc2cccc(-c3ccc4c(c3)OCCO4)c2C)cc(OC)c1C=O`, the growth is 58.3% in the test on SK-MEL-2 melanoma; 53.7% in the test with EKVX NSCLC; 68.2% in the test with SN12C renal; 51% with UO-31 renal; 43.4% with TK-10 renal; 48% with ACHN renal. For the same molecule, the growth was 25.9% with CAKI-1 renal; -10.4% (active) with A498 renal; 59.1% in the test on CCRF-CEM leukemia; 56.4% in the test with MOLT-4 leukemia; 37.3% in the test on SR leukemia; 29.6% in the test with RPMI-8226 leukemia. Also, the growth is 70.4% with OVCAR-8 ovarian; 68.7% in the test with OVCAR-5 ovarian; 35.9% in the test on OVCAR-4 ovarian; 93.2% in the test with SK-OV-3 ovarian; 68.1% with IGROV1 ovarian; 60.5% with OVCAR-3 ovarian. Besides, the results for the growth with HS 578T breast and in the test on NCI/ADR-RES ovarian were 75.9% and 70.4%, respectively.

(Values after PubChem BioAssay (NCI).)
